The results in this text go back to PubChem BioAssay (NCATS).

Each structure is given as a SMILES string. Results filed as inconclusive are left out. Active and inactive are the calls of the source. Unless noted, calls come from the whole dose curve; as a rule, active = well fitted curve in the direction sought with a large enough effect; inconclusive = small, poorly fitted or top-dose-only effect, or another doubt; inactive = no such curve, though single readings can be large; an effect the other way counts as inactive or inconclusive. Peptide text beside a SMILES is read from it.

Test [1] can be described thus: Confirmation and Secondary Assay for Modulators of Hemoglobin Beta Chain Splicing at IVS2 705 locus (AID 930).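 Note: HeLa cells stably expressing the EGFP-705 splicing reporter; GFP fluorescence per well restored by corrected splicing of the IVS2-705 intron in EGFP; % of control where 0% means no effect.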 The method, boiled down: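 Splice-correction reporter: EGFP cDNA split by beta-globin intron 2 bearing the 705 mutation, stably in HeLa. Compound incubation 2 days, 37C; fluorescent objects 5-250 µm summed per well.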
Test [2] is described as follows: qHTS Assay for Lipid Storage Modulators (AID 1519; calls by dose curve; for activity change, negative = inhibition: % is set by controls: 0 for no effect and ±100 for the full control effect). The conditions noted are these: Drosophila S3 cells, BODIPY lipid droplet/cell ratio, laser cytometry, cells loaded with oleic acid; for activity change, negative = inhibition: at 57.5 µM (top of the series). The essentials: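 Cells seeded at 5,000 per well were treated with compounds over a concentration series and loaded with oleic acid (400 uM, as added). Lipid droplet fluorescence (488 nm excitation, 500-530 nm channel) was read by laser-scanning cytometry and normalized to 20 uM Triacsin C.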
For orientation: Quantitative high-throughput screening tests each substance at several concentrations.

Test [3] can be described thus: qHTS profiling for inhibitors of Plasmodium falciparum proliferation (AID 504749).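 Note: 0% = DMSO vehicle and full inhibition = artemisinin control; nearly all actives have a fitted effect of over 60% in size.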 As to conditions: P. falciparum in erythrocytes, SYBR Green DNA, 72 h, at 28.7 µM (top of the series). The method, boiled down:
(§1)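 In a 72 h erythrocytic culture (37 C, humidified, 5% CO2) at 2.5% hematocrit and 0.3% starting parasitemia, compounds were tested; SYBR Green I in detergent lysis buffer stained parasite DNA overnight.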

For test [4], the system named is C2A. Described as above. As to conditions: P. falciparum in erythrocytes, SYBR Green DNA, 72 h; series mostly up to 12.8 µM. The essentials:
as §1

The subject of test [5] is CP185. The description is as above. The conditions noted are these: P. falciparum in erythrocytes, SYBR Green DNA, 72 h; series mostly up to 12.8 µM. The essentials:
as §1

Test [6] deals with CP201. Described as above. The conditions noted are these: P. falciparum in erythrocytes, SYBR Green DNA, 72 h; series mostly up to 12.8 µM. The essentials: as §1
The subject of test [7] is CP211. The test is described as above. The conditions noted are these: P. falciparum in erythrocytes, SYBR Green DNA, 72 h; series mostly up to 12.8 µM. The essentials: as §1
The test system of test [8] is CP238. The description is as above. As to conditions: P. falciparum in erythrocytes, SYBR Green DNA, 72 h; series mostly up to 12.8 µM. The method, boiled down: as §1
For test [9], the system named is CP262. The test is described as above. As to conditions: P. falciparum in erythrocytes, SYBR Green DNA, 72 h; series mostly up to 12.8 µM. The method, boiled down:
as §1

Test [10] has as its system CP268. The description is as above. As to conditions: P. falciparum in erythrocytes, SYBR Green DNA, 72 h; series mostly up to 12.8 µM. The essentials:
as §1

Test [11] has as its system CP269. The test is described as above. The conditions noted are these: P. falciparum in erythrocytes, SYBR Green DNA, 72 h; series mostly up to 12.8 µM. The method, boiled down: as §1
Test [12] deals with CP305. Described as above. The conditions noted are these: P. falciparum in erythrocytes, SYBR Green DNA, 72 h; series mostly up to 12.8 µM. The essentials: as §1
Test [13] concerns CP315. Described as above. As to conditions: P. falciparum in erythrocytes, SYBR Green DNA, 72 h; series mostly up to 12.8 µM. The method, boiled down: as §1
The test system of test [14] is CP325. Described as above. The conditions noted are these: P. falciparum in erythrocytes, SYBR Green DNA, 72 h; series mostly up to 12.8 µM. The method, boiled down:
as §1

The subject of test [15] is CP329. The description is as above. The conditions noted are these: P. falciparum in erythrocytes, SYBR Green DNA, 72 h; series mostly up to 12.8 µM. The method, boiled down:
as §1

Test [16] relates to FAB9. Described as above. The conditions noted are these: P. falciparum in erythrocytes, SYBR Green DNA, 72 h; series mostly up to 12.8 µM. The essentials:
as §1

Test [17] relates to JCK. Described as above. The conditions noted are these: P. falciparum in erythrocytes, SYBR Green DNA, 72 h; series mostly up to 12.8 µM. The method, boiled down:
as §1

The test system of test [18] is PC15. The description is as above. The conditions noted are these: P. falciparum in erythrocytes, SYBR Green DNA, 72 h; series mostly up to 12.8 µM. The essentials:
as §1

Test [19] concerns PC49. Described as above. As to conditions: P. falciparum in erythrocytes, SYBR Green DNA, 72 h; series mostly up to 12.8 µM. The method, boiled down: as §1
Test [20] addresses Ubiquitin carboxyl-terminal hydrolase 1 (Homo sapiens) (UniProt O94782). Put plainly: Inhibitors of USP1/UAF1: Pilot qHTS (AID 504865).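 Note: rhodamine fluorescence freed from ubiquitin-rhodamine substrate followed over time; top concentration of the series differs between compounds; % is set by controls: 0 for no effect and ±100 for the full control effect; nearly all actives have a fitted effect of over 35% in size.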 The essentials: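 1nM USP1/UAF1 + cpd, 15 min RT; start w/ Ub-Rho 150nM final; kinetic FL 480/540 nm, 6 reads q60 s. Buffer 50mM HEPES pH 7.8, 0.5mM EDTA, 1mM TCEP, 0.01% Tween-20, 0.1 mg/ml BSA.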
Where [21] appears, read: measured here: cell count channel max response.
Where [22] appears, read: measured here: lipid channel max response.

Sequence of Ubiquitin carboxyl-terminal hydrolase 1 (Homo sapiens) (O94782 whole entry, looked up): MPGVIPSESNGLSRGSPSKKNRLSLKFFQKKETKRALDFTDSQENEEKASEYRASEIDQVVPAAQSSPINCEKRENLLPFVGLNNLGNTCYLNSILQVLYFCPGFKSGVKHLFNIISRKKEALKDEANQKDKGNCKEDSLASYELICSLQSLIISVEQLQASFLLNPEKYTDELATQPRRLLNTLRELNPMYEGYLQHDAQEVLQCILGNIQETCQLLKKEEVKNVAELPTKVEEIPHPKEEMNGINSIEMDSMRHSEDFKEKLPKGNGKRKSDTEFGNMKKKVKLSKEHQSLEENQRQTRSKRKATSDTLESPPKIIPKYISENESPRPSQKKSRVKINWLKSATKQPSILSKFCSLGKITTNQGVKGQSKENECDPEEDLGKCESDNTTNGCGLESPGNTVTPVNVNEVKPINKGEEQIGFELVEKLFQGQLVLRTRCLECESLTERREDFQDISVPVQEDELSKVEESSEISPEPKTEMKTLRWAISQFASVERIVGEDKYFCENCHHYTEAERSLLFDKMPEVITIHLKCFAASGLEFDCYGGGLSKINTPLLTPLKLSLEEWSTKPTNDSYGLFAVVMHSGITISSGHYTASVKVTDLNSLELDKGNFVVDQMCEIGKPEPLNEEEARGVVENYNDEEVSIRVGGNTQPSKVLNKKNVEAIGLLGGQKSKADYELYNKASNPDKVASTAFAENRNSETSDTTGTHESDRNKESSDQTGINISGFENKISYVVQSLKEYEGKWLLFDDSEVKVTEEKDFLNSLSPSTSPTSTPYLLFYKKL

As for `CC(C)=CCC[C@](C)(O)C1CC=C(C)CC1` (stereo partly drawn), the Potency entry in [1], in test [4], in [5], in test [6], in test [7] and in test [8] was “inactive” in each case. In addition, the Potency entry in [9], in test [10], in test [11], in test [12], in test [13] and in [14] was “inactive” each time. The Potency entry in test [15], in test [16], in test [17], in test [18] and in test [19] was “inactive” throughout. Besides, the activity change, negative = inhibition in [2] is 6.04% (inactive). Further, the results for the max response in test [2] (setting [21]) and in test [2] (setting [22]) were -2.85% and 4.12%, respectively. The activity, negative = inhibition in test [3] (parasite line A) was -5.22% (inactive); in [3] (parasite line B) it was 7.19% (inactive).
In the case of `CC(C)CCCC(C)C1CCC2C3CC=C4CC(O)CCC4(C)C3CCC12C` (stereo not drawn), in [2], the activity change, negative = inhibition is 7.38% (inactive). The max response came out at 5.9% in [2] (setting [21]) and 12% in [2] (setting [22]). The Potency entry in test [20] was “inactive”.
Consider `CC1CCC(C(C)C)C(=O)C1` (stereo not drawn), for which the Potency entry in test [1], in test [20], in test [4], in [5], in test [6] and in test [7] was “inactive” throughout. In addition, the Potency entry in [8], in [9], in [10], in test [11], in test [12] and in [13] was “inactive” each time. The Potency entry in test [14], in test [15], in [16], in test [17], in test [18] and in test [19] was “inactive” each time. For the same compound, the activity change, negative = inhibition in [2] is 1.11% (inactive). Moreover, the values for the max response in test [2] (setting [21]) and in test [2] (setting [22]) were 11.5% and 14.2%, respectively. Further, the figures for the activity, negative = inhibition in test [3] (parasite line A) and in test [3] (parasite line B) were 0.527% (inactive) and 15.7% (inactive), respectively.
For `N[C@@H]1C(O)OC(CO)C(O)C1O` (stereo partly drawn), the Potency result in test [1], in test [20], in [4], in test [5], in test [6] and in [7] was “inactive” each time. Also, the Potency entry in test [8], in [10], in [12], in test [13], in [14] and in [15] was “inactive” in each case. The Potency result in test [16], in [17], in [18] and in test [19] was “inactive” each time. Also, the activity change, negative = inhibition in test [2] is 5.31% (inactive). The max response in test [2] (setting [21]) amounted to 7.77%; in [2] (setting [22]), 20.8%. Also, the activity, negative = inhibition in test [3] (parasite line A) was 3.86% (inactive).
With `C[C@@H]1O[C@@H](O[C@H]2[C@H](Oc3cc(O)c4c(c3)O[C@H](c3ccc(O)cc3)CC4=O)O[C@H](CO)[C@@H](O)[C@@H]2O)[C@H](O)[C@H](O)[C@H]1O`, the activity change, negative = inhibition in test [2] is -1.6% (inactive). The max response in test [2] (setting [21]) is -6.96%; in test [2] (setting [22]), -9.22%. In addition, the Potency entry in test [20] is “inactive”.
Take `CC(=O)N[C@H](CC(C)C)C(=O)O`: the Potency result in [1], in test [20], in test [4], in test [5], in test [6] and in test [7] was “inactive” each time. The Potency entry in test [8], in test [9], in test [10], in test [11], in [12] and in test [13] was “inactive” in each case. Also, the Potency result in test [14], in test [15], in test [16], in [17], in test [18] and in [19] was “inactive” throughout. Also, the activity change, negative = inhibition in test [2] was 6.38% (inactive). Besides, the results for the max response in test [2] (setting [21]) and in test [2] (setting [22]) were 8.9% and 16.6%, respectively. Further, the figures for the activity, negative = inhibition in test [3] (parasite line A) and in test [3] (parasite line B) were -8.85% (inactive) and 9.6% (inactive), respectively.
On to `O=C(O)C1OC(O)C(O)C(O)C1O` (stereo not drawn), for which, in test [2], the activity change, negative = inhibition was -3.53% (inactive). The max response was -1.15% in test [2] (setting [21]) and -5.5% in [2] (setting [22]). Moreover, the Potency result in [20] was “inactive”.
For `COC(=O)C(Cc1ccccc1)NC(=O)C(N)CC(=O)O` (stereo not drawn) (H-Asp-Phe-OMe; configuration not given here), the Potency result in [1], in test [20], in test [4], in test [5], in test [6] and in [7] was “inactive” throughout. Besides, the Potency entry in [8], in test [9], in test [10], in test [11], in test [12] and in test [13] was “inactive” each time. Also, the Potency result in test [14], in test [15], in test [16], in [17], in test [18] and in test [19] was “inactive” each time. The activity change, negative = inhibition in [2] is 5.29% (inactive). Also, the max response in test [2] (setting [21]) was -5.71%; in [2] (setting [22]), 3.61%. Moreover, the activity, negative = inhibition in test [3] (parasite line A) was 0% (inactive); in test [3] (parasite line B), 12.1% (inactive).
